Rows were chosen to be rich in hits. Some 4.6% of all compounds tested hit in one or more screens of this group.
HSF-1 act = increases HSF-1 driven luciferase reporter signal | 1.7% of 300,000 active | activation, % at 9 µM | NIH3T3-HGL HSF-1 luciferase reporter, MG132, 8 h; 100% = twice DMSO control signal | AID 504408;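 active means mean replicate activation of at least 50% with a set share of replicates each reaching 50%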;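 further: 0% = median of the neutral control wells and 100% = twice that signal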
GAA850 FXN act = increases GAA850 frataxin promoter reporter activity; HEK293 lucGAA850 FXN promoter luciferase reporter, 24 h; percent of 10 µM SAHA response; activation, % at 6 µM; 0.56% of 360,000 active; AID 540364;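 active means activation above the average of all compounds screened plus 3 SD, cutoff fixed separately per campaign, cut at about 7.5% in these data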;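 further: 0% = DMSO wells and 100% = 10 µM SAHA wells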
AHR act = human AHR activation | P35869 | AHR-responsive luciferase reporter cells, luminescence | activation, % at 5 µM | 2.5% of 320,000 active; in the data active means activation above about 47%;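 further: 0% = vehicle wells and 100% = reference agonist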
Target sequence (P35869 whole entry, looked up): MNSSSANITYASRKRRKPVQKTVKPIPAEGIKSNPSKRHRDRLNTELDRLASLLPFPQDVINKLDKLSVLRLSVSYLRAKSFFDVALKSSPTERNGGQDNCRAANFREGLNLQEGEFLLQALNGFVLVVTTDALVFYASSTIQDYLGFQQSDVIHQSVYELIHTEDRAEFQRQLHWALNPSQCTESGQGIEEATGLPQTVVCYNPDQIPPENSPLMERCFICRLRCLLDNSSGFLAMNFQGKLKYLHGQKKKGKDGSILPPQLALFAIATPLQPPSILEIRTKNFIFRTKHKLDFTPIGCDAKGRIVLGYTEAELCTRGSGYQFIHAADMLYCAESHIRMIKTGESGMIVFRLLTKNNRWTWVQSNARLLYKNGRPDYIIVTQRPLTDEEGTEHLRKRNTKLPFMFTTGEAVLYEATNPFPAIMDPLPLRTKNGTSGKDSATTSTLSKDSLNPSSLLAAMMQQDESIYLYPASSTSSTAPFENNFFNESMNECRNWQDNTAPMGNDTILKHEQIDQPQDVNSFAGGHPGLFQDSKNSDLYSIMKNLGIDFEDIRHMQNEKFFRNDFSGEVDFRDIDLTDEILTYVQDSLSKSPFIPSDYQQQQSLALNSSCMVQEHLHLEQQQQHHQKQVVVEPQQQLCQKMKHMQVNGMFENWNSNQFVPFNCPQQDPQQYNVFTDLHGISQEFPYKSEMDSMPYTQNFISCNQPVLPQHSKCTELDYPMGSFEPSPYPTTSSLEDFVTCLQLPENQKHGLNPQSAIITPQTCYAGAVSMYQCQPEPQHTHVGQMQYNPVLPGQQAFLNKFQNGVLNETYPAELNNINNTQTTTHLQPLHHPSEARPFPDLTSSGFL
HSF1 inh = HSF1 inhibition; NIH3T3-HGL HSE-luciferase, MG132-induced, luminescence 8 h; stronger effect = lower value; activity change, negative = inhibition, % at 7.5 µM (by protocol); 0.77% of 300,000 active;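 active means more than half of replicate wells show activity change below -50%, luminescence cut by over half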;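 further: luciferase reports HSF-1 transcriptional activity via heat shock element; 0% = median of DMSO wells and -100% = zero luminescence signal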
Active calls of the source: *.

For O=C(CCC(=O)N1C[C@H]2C[C@@H](C1)c1cccc(=O)n1C2)NCc1cccc(C(F)(F)F)c1 the results were HSF-1 act 5, GAA850 FXN act 3, AHR act 0 and HSF1 inh 5.
CCN(CC)C(=O)c1ccc(NC(=O)CCCSc2ccccc2)cc1 was read as HSF-1 act -3, GAA850 FXN act 1, AHR act -1 and HSF1 inh -3.
COc1ccc(N=Cc2c(O)n(Cc3ccccc3)c(=S)[nH]c2=O)c(OC)c1 was read as HSF-1 act 117*, GAA850 FXN act 2, AHR act 2 and HSF1 inh 63.
`CCN(CC)C(=O)c1ccc(NC(=O)Nc2ccccc2F)cc1` gave HSF-1 act -70, GAA850 FXN act -3, AHR act -7 and HSF1 inh -64*.
COc1ccc(O)c(CN2CCCC(C(=O)c3sccc3C)C2)c1 (stereo not given) was read as HSF-1 act 16, GAA850 FXN act -1, AHR act 1 and HSF1 inh 7.
`O=C1NC(=O)N(c2ccccc2)C(=O)/C1=C\c1ccc([N+](=O)[O-])s1` gave HSF-1 act 9, AHR act 0 and HSF1 inh -8.
`O=C1Nc2ccccc2/C1=C/c1nc2ccccc2c(=O)n1-c1ccc(O)cc1` gave HSF-1 act 18, GAA850 FXN act 1, AHR act 7 and HSF1 inh 10.
`CN(C)C1C(=O)C(C(N)=O)=C(O)C2(O)C(=O)C3=C(O)c4c(O)cccc4C(C)(O)C3CC12` (stereo not given) gave HSF-1 act -29, GAA850 FXN act 17*, AHR act -4 and HSF1 inh -5.
For Cc1cccc(-n2c(O)c(/C=C3/C(c4ccccc4)=Nc4ccccc43)c(=O)[nH]c2=O)c1 the results were HSF-1 act 5, GAA850 FXN act 5, AHR act 76* and HSF1 inh -2.
Screening OC1/C(=C/c2ccccc2F)N2CCC1CC2 (stereo not given) returned HSF-1 act -11, GAA850 FXN act 2, AHR act 1 and HSF1 inh -8.
`CCCCn1c(C)c(C(=O)OCC)c2c(CN3CCCC3)c(O)ccc21` gave HSF-1 act 7, GAA850 FXN act 5, AHR act 14 and HSF1 inh 1.
Screening CN1CCc2cc(O)cc3c2[C@H]1Cc1ccc(O)c(O)c1-3 returned HSF-1 act 78*, GAA850 FXN act 5, AHR act 6 and HSF1 inh 74.
COC(=O)C[C@]1(C(=O)OC)CN(C#N)N(c2ccc(Cl)cc2)C12c1ccccc1-c1ccccc12 was read as HSF-1 act -94, GAA850 FXN act -15, AHR act -7 and HSF1 inh -94*.
`O=C(c1ccc(Cl)cc1)C1CCCN(Cc2ccc3c(c2)OCCO3)C1` (stereo not given) gave HSF-1 act -69, GAA850 FXN act -1, AHR act -1 and HSF1 inh -60*.
For C=CCC1(CC)C(=O)NC(=S)NC1=O the results were GAA850 FXN act 2.
COc1ccc(OC)c(N2C(=O)NC(=O)/C(=C\c3ccc([N+](=O)[O-])s3)C2=O)c1 was read as HSF-1 act -70, GAA850 FXN act 2, AHR act 2 and HSF1 inh -63*.
Cn1ncnc2c(=O)n(C)c(=O)nc1-2 was read as HSF-1 act -95, GAA850 FXN act -17, AHR act -7 and HSF1 inh -95*.
CC1CC2C(C(O)CC3(C)C(O)CCC23)C2(C)CCC(=O)C=C12 (stereo not given) was read as GAA850 FXN act 2.
CCCCCCCCCCCCCCCC[N+](C)(C)C was read as HSF-1 act -5, GAA850 FXN act -1, AHR act -3 and HSF1 inh -2.
For COc1ccc(C2=CC(c3ccc(OC)c(OC)c3)c3c(c4ccccc4oc3=O)O2)cc1OC (stereo not given) the results were HSF-1 act -64, GAA850 FXN act -1, AHR act 4 and HSF1 inh -56*.
For OC1/C(=C/c2ccccc2C(F)(F)F)N2CCC1CC2 (stereo not given) the results were HSF-1 act -82, GAA850 FXN act 0, AHR act 9 and HSF1 inh -78*.
For CC(C(=O)Nc1ccc(Br)cc1C(=O)c1ccccc1)N1CCCCC1 (stereo not given) the results were HSF-1 act 4, GAA850 FXN act -1, AHR act -1 and HSF1 inh 2.
For O=c1c2ccccc2[nH]c(=S)n1-c1ccc(Br)cc1 the results were HSF-1 act -22, GAA850 FXN act 0, AHR act 3 and HSF1 inh -10.
Screening COCCOC(=O)C1=C(N)Oc2c(c(=O)oc3ccccc23)C1c1ccncc1 (stereo not given) returned HSF-1 act 13, GAA850 FXN act 4, AHR act 4 and HSF1 inh 6.
For CCOCCCNC(=O)C1c2cc(OC)c(OC)cc2C(=O)N2CCCCC12 (stereo not given) the results were HSF-1 act 2, GAA850 FXN act 1, AHR act 1 and HSF1 inh 13.
Screening COc1ccc(C2C(C#N)=C(N)Oc3c2c(=O)oc2ccccc32)cc1Cn1cc([N+](=O)[O-])cn1 (stereo not given) returned HSF-1 act 21, GAA850 FXN act 1, AHR act 2 and HSF1 inh 1.
For COc1ccc(C(O)CNC(C)C)c(F)c1OC (stereo not given) the results were HSF-1 act 14, GAA850 FXN act 1, AHR act 0 and HSF1 inh 2.
Screening CN[C@H]1C[C@H]2O[C@@](C)([C@H]1OC)n1c3ccccc3c3c4c(c5c6ccccc6n2c5c31)C(=O)NC4 returned HSF-1 act -88, AHR act -12 and HSF1 inh -85*.
Screening Cc1c2ccncc2c(C)c2c1[nH]c1ccccc12 returned HSF-1 act 42, GAA850 FXN act 3, AHR act 67* and HSF1 inh 25.
Screening Cc1ccc2c(c1)C1C[N+](C)(CC(=O)c3ccc(Cl)cc3Cl)CCC1N2C(=O)c1ccc(F)cc1 (stereo not given) returned GAA850 FXN act -1 and AHR act 7.
For O=c1c2cc(Br)ccc2[nH]c(=S)n1-c1ccccc1 the results were HSF-1 act 6, GAA850 FXN act 2, AHR act 50* and HSF1 inh -8.
Screening Cc1ccsc1C(=O)C1CCCN(Cc2ccccc2O)C1 (stereo not given) returned HSF-1 act 58*, GAA850 FXN act 0, AHR act 3 and HSF1 inh 20.
O=C1Nc2ccccc2/C1=C/c1cnc[nH]1 was read as HSF-1 act 66*, GAA850 FXN act 2, AHR act 10 and HSF1 inh 38.
Screening CCCCn1c(C)c(C(=O)OCC)c2c(CN3CCOCC3)c(O)ccc21 returned HSF-1 act 72*, GAA850 FXN act -1, AHR act 17 and HSF1 inh 56.
`CC(N)Cc1c[nH]c2c1ccc1ccccc12` (stereo not given) gave HSF-1 act 20, GAA850 FXN act 0, AHR act 49* and HSF1 inh 5.

Compound activity (PubChem BioAssay)
